43 molecules from PubChem BioAssay AID1214 (Sanford-Burnham Center for Chemical Genomics, 2008) can be followed below.

Each structure is given as a SMILES string. In all, about 190,000 compounds went through this assay and about 10 (0.005%) were called active. A selection follows. Unmarked numbers belong to inactive results.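 The calls were made as follows: active = activation factor of 2 or more at 20 µM, relative to plate controls; inactive = the rest.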

Chain of Mannose-6-phosphate isomerase (Homo sapiens) (P34949 whole entry, looked up): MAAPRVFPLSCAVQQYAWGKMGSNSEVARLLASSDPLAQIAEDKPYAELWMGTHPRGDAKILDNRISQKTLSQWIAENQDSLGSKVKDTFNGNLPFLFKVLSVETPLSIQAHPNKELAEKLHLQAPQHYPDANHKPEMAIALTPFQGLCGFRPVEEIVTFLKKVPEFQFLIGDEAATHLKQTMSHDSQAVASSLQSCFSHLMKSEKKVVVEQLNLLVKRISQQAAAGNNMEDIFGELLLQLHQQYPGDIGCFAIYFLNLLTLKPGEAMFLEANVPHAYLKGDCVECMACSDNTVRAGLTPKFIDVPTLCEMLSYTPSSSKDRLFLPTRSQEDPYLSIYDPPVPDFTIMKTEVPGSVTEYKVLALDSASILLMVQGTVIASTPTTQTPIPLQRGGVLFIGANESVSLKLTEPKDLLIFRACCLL

The test has as its target Mannose-6-phosphate isomerase (Homo sapiens) (UniProt P34949). The test can be described thus: MPI enzyme activity enhancement – biochemical, fluorescence intensity, near-Km mannose 6-phosphate, primary screen (AID 1214). To be noted: purified human PMI, coupled resazurin fluorescence, 20 min; at 20 µM; hits give high values; 1 = vehicle control, 0 substrate-free wells. A general note: The colour change of resazurin is a common sign of viable cells or microbes.
In the case of `CCOC(=O)C1CCN(S(=O)(=O)c2cc(F)ccc2OC)CC1`, the activation factor is 1.
With `COCCNc1nc2nonc2nc1N(C)Cc1ccc(C)cc1`, the activation factor is 0.9.
In the case of `Cc1ccc(NC(=O)CC(=O)Nc2ccc(C)cc2)cc1` it was 1.
Take `CCOC(=O)C1=C(N)N(c2ccc(C)cc2)C2=C(C(=O)CCC2)C1c1cccs1` (stereo not drawn): the activation factor is 1.
In the case of `CN(C)/C=C(/C(=O)c1ccccc1Cl)S(C)(=O)=O` it was 1; in that of `COC(=O)c1nc(NC(=O)c2ccc(C(C)(C)C)cc2)n[nH]1`, 1.1.
Regarding `CC(C)Oc1ccc(/C=C(\NC(=O)/C=C/c2ccco2)C(=O)NCCc2nc3ccccc3[nH]2)cc1`, the activation factor is 0.9.
As for `O=C(c1ccccc1)c1ccc(OCC(O)CN2CCCC2)cc1` (stereo not drawn), the activation factor was 1.
The result for `COc1cc(S(=O)(=O)N2CCOCC2)ccc1NC(=O)COc1ccc(N(C)S(=O)(=O)c2ccc(C)cc2)cc1` reads 1; that for `Cc1cc(C#N)c(SCC(N)=O)nc1-c1ccc(F)cc1`, 1.1; that for `CC1=NNC(=O)C1CCC(=O)N/N=C\c1cccc(Cl)c1` (stereo not drawn), 1.
Take `CCOC(=O)c1sc2nc(C)nc(SCC(N)=O)c2c1C`: the activation factor was 1.1.
The result for `COC(=O)c1cc(NC(=O)c2nn(C)c(=O)c3ccccc23)cc(C(=O)OC)c1` reads 1; that for `CCC(C(=O)Nc1ccc(C(C)C)cc1)c1ccccc1` (stereo not drawn), 1; that for `CC(C)(C)c1ccc(/C=C/C(=O)Nc2ncccn2)cc1`, 1.
In the case of `COC(=O)c1ccc(NC(=O)CSc2nncc3ccc(OC)c(OC)c23)cc1` it was 1; in that of `COc1ccc(OCC(O)CNC(=O)Nc2ccc(Cl)cc2)cc1` (stereo not drawn), 0.9; in that of `Cc1ccc(CN2CCN(/N=C/c3cccnc3)CC2)c(C)c1`, 1.1.
Consider `CCC(C)(C)NC(=O)CN(Cc1cccs1)C(=O)CNS(=O)(=O)c1ccc(F)cc1`, for which the activation factor was 1.1.
In the case of `COc1cccc(CC2(CO)CCCN(CC3=Cc4cc(OC)ccc4OC3)C2)c1` (stereo not drawn) it was 0.9; in that of `CC1CCN(c2ccc(C(=O)NCc3ccc4c(c3)OCO4)cc2[N+](=O)[O-])CC1`, 0.8; in that of `Cc1cccc(C2=N/C(=C/c3cccs3)C(=O)O2)c1`, 1.
In the case of `CCc1cc(C(=O)OC)c(NC(=O)CC2Sc3ccc(C(F)(F)F)cc3NC2=O)s1` (stereo not drawn) it was 0.9; in that of `Cc1ccc(C(=O)N/C(=C/c2ccc(-c3cccc([N+](=O)[O-])c3)o2)C(=O)NCCCN(C)C)cc1`, 1.
The result for `COC(=O)NNC(=O)C1CCC(C)CC1` (stereo not drawn) reads 1.1.
Regarding `COC(=O)C(NS(=O)(=O)c1ccc(F)cc1)c1ccccc1` (stereo not drawn), the activation factor is 1.
The result for `COc1ccc(Cl)cc1NC(=O)Cn1nc(-c2ccc(C)cc2)n(C)c1=S` reads 1.1; that for `CCc1ccc(N(CC(=O)Nc2sc3c(c2C(=O)OC)CCCC3)S(C)(=O)=O)cc1`, 0.8.
As to `CN(CCOc1ccc(Br)cc1)CC(=O)Nc1cccc(S(=O)(=O)NC2=NCCC2)c1`, the activation factor was 0.9.
In the case of `OCCC1CN(Cc2ccc3nsnc3c2)CCN1C1CCCCC1` (stereo not drawn) it was 0.9; in that of `O=C(CSc1nnc2ccc(-c3ccncc3)nn12)N1CCCCC1`, 1.
For the molecule `COc1cccc(C(=O)NCCSc2ccc(Br)cc2)c1`, the activation factor is 1.1.
Take `N#CCOc1ccc(C2=NO[C@@H]3[C@@H]4C[C@@H]([C@H]5C(=O)N(c6ccc7c(c6)OCO7)C(=O)[C@@H]45)[C@H]23)cc1`: the activation factor is 0.9.
In the case of `Cn1cc(/C=C/C(=O)N2CCCC(C(=O)c3ccc(C(F)(F)F)cc3)C2)cn1` (stereo not drawn) it was 1; in that of `COc1ccc(CCCc2nnc(SCc3nc4ccccc4c(=O)[nH]3)n2C)cc1`, 1.
In the case of `CN(C)c1ccc(/C=N/NC(=O)C(O)c2ccc(Br)cc2)cc1` (stereo not drawn) it was 1; in that of `Nc1nc(NC(=O)/C=C/c2ccccc2)nn1-c1ccccc1`, 1; in that of `COc1ccc(OC)c(C(=O)c2ccc(C(=O)N3CCN(Cc4csc(C)n4)CC3)cc2)c1`, 1.
Take `O=C(Cc1ccccc1)NCC1OCCc2ccccc21` (stereo not drawn): the activation factor is 0.9.
The result for `O=Cc1ccc(OCc2cn3ccccc3n2)cc1` reads 1.1; that for `CCCCC1S/C(=N/N=C/c2cccs2)NC1=O` (stereo not drawn), 1.3.
For the molecule `Cc1cc2oc(C(=O)Nc3c(C)n(C)n(-c4ccccc4)c3=O)c(C)c2cc1Cl`, the activation factor is 1.1.
On to `CN1CCC(=NNC(=O)c2ccc(N(Cc3ccc(Cl)cc3)S(C)(=O)=O)cc2)CC1`, for which the activation factor was 0.8.
